Sfp inh = inhibitors of Bacillus subtilis Sfp phosphopantetheinyl transferase; Biochemical Sfp PPTase activity, qHTS; Potency, µM, without a hit: largest response in the series, negative = inhibition, most hits filed as inhibitors; 3.5% of 310,000 active;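 also: the enzyme is Sfp with the accession as filed and its product quenches rhodamine fluorescence; 0% = enzyme reaction without inhibitor and -100% = no enzyme wells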
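Step 1, compound plus 15 nM Sfp-PPTase, 15 min, room temperature. Step 2, add rhodamine-CoA (5 uM) and BHQ-2-YbbR (12.5 uM). Step 3, read 525/598 nm fluorescence at 0 and 30 min.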
HP1b chromo inh = HP1-beta chromodomain-methylated histone interaction inhibition. P83916. AID 540317. AlphaScreen HP1-beta / biotin-H3K9me3 peptide binding. 0.56% of 390,000 active. Potency, µM (highest dose often 114 µM), for the others: at the highest dose activity change, negative = inhibition, most hits filed as inhibitors; also: nearly all actives have a fitted effect of over 70% in size
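AlphaScreen: HP1-beta (50 nM) preformed 30 min with biotin-H3(1-18)K9me3 peptide (50 nM) in PBS pH 7.4, 0.01% Tween-20. Compound added for 30 min at RT, then streptavidin donor/nickel chelate acceptor beads (10 ug/mL) for 30 min.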
BAZ2B block = BAZ2B (human) inhibition; Q9UIF8; AlphaScreen BAZ2B-H3K14Ac peptide displacement; Potency, µM (titrated, usually from 114 µM), without a hit: at the top dose activity change, negative = inhibition, actives largely listed as inhibitors; 4.4% of 360,000 active; AID 504333; also: % is scaled to controls: 0 for no effect and ±100 for the full control effect; nearly all actives have a fitted effect of over 60% in size
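Compounds, titrated to a top concentration of 110 uM, were incubated 30 min at room temperature with preformed BAZ2B/acetyl-K14 H3 peptide complex (50 nM each). Proximity signal was measured by AlphaScreen after 20 min with beads.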
L3MBTL1 inh = L3MBTL1 (human) inhibition; AID 485360; AlphaScreen L3MBTL1–H3K9me1 peptide binding; Potency, µM (doses to about 57.1 µM), without a hit: at the top dose activity, negative = inhibition, most hits filed as inhibitors; 0.66% of 230,000 active; also: % is scaled to controls: 0 for no effect and ±100 for the full control effect; nearly all actives have a fitted effect of over 60% in size
Target sequence (Q9Y468 whole entry, looked up): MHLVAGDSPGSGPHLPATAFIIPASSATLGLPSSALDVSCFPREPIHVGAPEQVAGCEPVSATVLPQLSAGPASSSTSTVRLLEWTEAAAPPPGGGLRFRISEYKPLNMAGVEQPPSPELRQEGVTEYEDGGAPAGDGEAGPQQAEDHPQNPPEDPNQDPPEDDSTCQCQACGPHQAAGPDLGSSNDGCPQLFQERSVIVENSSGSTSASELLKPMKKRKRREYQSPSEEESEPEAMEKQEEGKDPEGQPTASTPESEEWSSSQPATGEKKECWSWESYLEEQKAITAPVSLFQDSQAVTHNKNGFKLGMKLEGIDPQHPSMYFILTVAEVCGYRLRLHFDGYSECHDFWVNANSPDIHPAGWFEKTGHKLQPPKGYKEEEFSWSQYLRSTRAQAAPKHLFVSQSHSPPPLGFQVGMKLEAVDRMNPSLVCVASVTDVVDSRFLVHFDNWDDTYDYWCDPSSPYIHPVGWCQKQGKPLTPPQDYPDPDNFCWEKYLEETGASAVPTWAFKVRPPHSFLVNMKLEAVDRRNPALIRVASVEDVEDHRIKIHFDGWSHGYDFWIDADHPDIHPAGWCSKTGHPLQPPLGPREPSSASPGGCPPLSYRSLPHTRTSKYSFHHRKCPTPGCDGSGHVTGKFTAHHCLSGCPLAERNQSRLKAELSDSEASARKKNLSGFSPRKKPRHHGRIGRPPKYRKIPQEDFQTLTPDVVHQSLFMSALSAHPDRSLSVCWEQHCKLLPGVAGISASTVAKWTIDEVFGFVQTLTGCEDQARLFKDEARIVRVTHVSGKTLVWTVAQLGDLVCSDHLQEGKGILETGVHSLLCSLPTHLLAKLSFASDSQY
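L3MBTL1 50 nM + b-AHA-H3(1-15)K9me1 75 nM, 30 min RT; compound added, 30 min RT; streptavidin donor/Ni-chelate acceptor beads 10 ug/mL each final, 30 min RT dark; AlphaScreen read.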
G9a block = G9a (human) methyltransferase inhibition | Q96KQ7 | G9a H3K9 monomethylation, AlphaScreen, 2 h | Potency, µM (doses to about 102 µM), inactives show top-dose activity, negative = inhibition, hits mostly inhibitors | 8.8% of 350,000 active; also: % is scaled to controls: 0 for no effect and ±100 for the full control effect; nearly all actives have a fitted effect of over 75% in size
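Using a bead-based AlphaScreen, monomethylated H3K9 product from 2 h room-temperature reactions (G9a 20 nM, peptide 500 nM, SAM 20 uM) was detected with 0.5 ug/mL rabbit anti-H3K9me1 antibody.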
JMJD2A Tudor inh = blocks the human JMJD2A Tudor domain | O75164 | AlphaScreen JMJD2A-Tudor / H3K4me3 peptide binding | Potency, µM (titrated, usually from 114 µM), inactives show at the top dose activity change, negative = inhibition, actives largely listed as inhibitors | 4.4% of 390,000 active | AID 504339; also: % is scaled to controls: 0 for no effect and ±100 for the full control effect; nearly all actives have a fitted effect of over 50% in size
An asterisk follows results filed as active; ? = inconclusive; / = no result given; [ ] = remark or other dose. In the library only some 12% were active in any assay of this set; here they are far more common. Calls follow the shape of the dose curve; as a rule, active = well fitted curve in the direction sought with a large enough effect; inconclusive = small, poorly fitted or top-dose-only effect, or another doubt; inactive = no such curve, though single readings can be large; an effect the other way counts as inactive or inconclusive. Potency is read from the fitted curve at half-maximal effect.

SMILES	Sfp inh	HP1b chromo inh	BAZ2B block	L3MBTL1 inh	G9a block	JMJD2A Tudor inh
COc1ccccc1N1CCN(/N=C/C=C/c2ccccc2[N+](=O)[O-])CC1	-4%	?	11µM*	?	11µM*	20µM*
O=C(CN1C(=O)CSC1=O)Nc1ccc(N2CCOCC2)cc1	-12%	20%	7%	0%	16µM*	0%
CN(C)c1cc(Cl)c2nonc2c1N	89µM*	?	50µM*	32µM*	40µM*	?
COc1ccccc1Nc1nc(N)nc(CSC(=S)N2CCN(c3ccccc3)CC2)n1	10%	14%	-33%	-29%	-40%	-31%
CC(C)(Oc1ccc(C2CCCc3ccccc32)cc1)C(=O)O (stereo not given)	-3%	/	/	/	-2%[12.7 µM]	/
O=C(Nc1cccc(O)c1)C1CC(c2ccc(Cl)cc2)=NO1 (stereo not given)	16%	50%	-29%	-5%	21%[59 µM]	-10%
C/C=C(/CC[C@@H](C)[C@H]1CCC2C3=CC[C@H]4[C@H](C)[C@@H](O)CC[C@]4(C)C3CC[C@@]21C)C(C)C (stereo not given in full)	-1%	/	/	/	-16%[59 µM]	/
COc1ccc([C@H]2C(C(=O)O)=C[C@@H](C(C)(C)C)N2S(=O)(=O)c2ccc(C)cc2)cc1OC	/	26%	/	8%	/	-22%
Cc1cccc(-n2c(SCC(=O)Nc3ccccc3C)nc3c(oc4ccccc43)c2=O)c1	/	28%	1%	/	-4%[59 µM]	4%
CCCCNC(=O)C(CC)Sc1nc2sc(C(=O)OC)c(C)c2c(=O)n1N (stereo not given)	50µM*	26%	1%	4%	5%[0.0925 µM]	?
C=C(C(=O)C(C)(C)O)C(O)c1ccc([N+](=O)[O-])cc1 (stereo not given)	-24%	/	/	/	/	/
COc1ccc(CNC(=O)c2cccnc2)cc1	10%	32%	-13%	0%	-2%	-10%
COc1ccc(N2CCN(C(C)C(=O)N3CCc4ccccc43)CC2)cc1 (stereo not given)	1%	?	?	/	40µM*	?
COc1cc(OC)cc(C(=O)N[C@H](C(=O)Nc2nc(-c3ccc(OC)c(OC)c3)cs2)C(C)C)c1	12%	29%	-22%	/	21%[12.7 µM]	-7%
Cc1sc(N)nc1C12CC3CC(CC(C3)C1)C2	-12%	?	?	-21%	45µM*	-26%
CC(=O)OCC1OC(OC2C[C@]3(C)C(CC(O)C4C([C@](C)(CCC=C(C)C)OC5OC(CO)C(O)C(O)C5O)CC[C@]43C)[C@@]3(C)CCC(O)C(C)(C)C23)C(O[C@@H]2OC(C)C(O)C(O)C2O)C(O)C1O (stereo not given in full)	/	24%	/	33%	/	-11%
CCC(C)[C@H](NC(=O)C1CC(=O)N(c2ccc3c(c2)OCCO3)C1)C(=O)N1CCCCC1 (stereo not given in full)	12%	28%	-8%	/	5%[59 µM]	-12%
Cc1c(NC(=O)c2ccccc2)cccc1[N+](=O)[O-]	-11%	30%	3%	-1%	-4%[59 µM]	-4%
Cc1cc(C)c(Cn2c(=O)n(-c3ccccc3Cl)c(=O)c3c(C)c(C(=O)N(C)C)sc32)c(C)c1	/	19%	-3%	/	6%[59 µM]	-15%
CC1CCN2c3ccccc3CC3(C(=O)OC(C)(C)OC3=O)C2C1 (stereo not given)	/	3%[57 µM]	/	/	/	-23%[57.1 µM]
CSc1cccc(CN2CCCC(CNC(=O)c3ccco3)C2)c1 (stereo not given)	21%	24%	-15%	/	45%	-6%
CCc1ccc(C(C)NC(=O)c2ccc(F)cc2)cc1 (stereo not given)	-5%	51%	-5%	-3%	15%	12%
CCOc1ccc(NC(=O)c2ccc(NC(=O)Cc3n[nH]c(=O)c4ccccc34)cc2)cc1	-3%	20%	-14%	-8%	56µM*	1%
CN(C)CCN(C(=O)CN1C(=O)c2ccccc2C1=O)c1nc2cc3c(cc2s1)OCO3	-28%	5%	89µM*	/	?	-29%
COC(=O)c1cccnc1NC(=S)NNC(=O)c1ccncc1	10µM*	39%	-4%	/	?	24%
SMILES	Sfp inh	HP1b chromo inh	BAZ2B block	L3MBTL1 inh	G9a block	JMJD2A Tudor inh
CC(C)(C)OC(=O)CNC(=O)c1nc[nH]c1C(=O)N1CCN(C(=O)OC(C)(C)C)CC1	13%	24%	-7%	6%	79µM*	-3%
Cn1c(=S)[nH]c2ccccc21	-3%	-11%	-35%	/	8.9µM*	50µM*
CCc1ccc(NC(=O)C(=O)NCC(c2ccc3c(c2)OCO3)N2CCN(C)CC2)cc1 (stereo not given)	/	12%[57 µM]	-20%	/	-1%[59 µM]	-24%
COC(=O)C1=C(C)N(c2ccc(OC)cc2)C(=O)/C1=C\c1cccs1	16%	15%	-3%	-1%	-11%[59 µM]	?
COc1cccc(/C=N/N2CCN(c3ccccc3OC)CC2)c1	0%	-24%	?	-17%	?	45µM*
Cc1nn(C)c(C)c1S(=O)(=O)Nc1ccc2c(c1)OCO2	1%	18%	?	-5%	50µM*	-27%
Cc1nc(C(F)(F)F)c(C(=O)N/N=C(\N)c2ccccn2)s1	11%	14%	10µM*	/	11%	79µM*
COc1ccc(NC(=O)c2cn(CC(C)C)c(=O)c3cc(OC)c(OC)cc23)cc1Cl	/	27%	1%	/	-29%[59 µM]	-10%
O=C(Nc1ccccc1)[C@@H]1[C@@H]2C(=O)N(c3ccc(F)cc3)C(=O)[C@@H]2[C@H]2C=CC=NN21	35µM*	8%	-17%	3%	/	-33%
O=C(N/N=C\C=C\c1ccco1)c1cc(-c2ccc3ccccc3c2)n[nH]1	2%	6%	3%	?	32µM*	-34%
Nc1nc(N)c(N=Nc2ccc(S(N)(=O)=O)cc2)c(=O)[nH]1	-10%	44%	?	5%	35%[0.501 µM]	-10%
COC(=O)[C@@]1(Cc2ccc(F)cc2)[C@H]2c3cc(C(=O)N4CCCC4)n(Cc4ccc(C)o4)c3C[C@H]2CN1C(=O)c1ccccc1	40µM*	/	/	/	/	/

From PubChem BioAssay
